PubChem BioAssay (NCI)
The panel holds about 83,000 compounds, 20% with a hit somewhere; the sample as a whole holds those more often.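 Cell lines were cultured in 96-well plates, exposed to a single compound concentration, and assessed for percent growth 48 hours later.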 Unmarked numbers belong to inactive results. Activity calls are given as the source filed them. The calls were made as follows: active = growth percent below 10; inactive = the rest.

Tests used:
Assay in all cases: NCI-60 one-dose screen, 48 h (100 = growth as untreated, 0 = no growth, -100 = all killed)
SK-MEL-2 melanoma = conditions: 10 µM unless noted
SN12C renal = conditions: 10 µM unless noted
UO-31 renal = conditions: 10 µM unless noted
TK-10 renal = conditions: 10 µM unless noted
ACHN renal = conditions: 10 µM unless noted
CAKI-1 renal = conditions: 10 µM unless noted
CCRF-CEM leukemia = conditions: 10 µM unless noted
MOLT-4 leukemia = conditions: 10 µM unless noted
SR leukemia = conditions: 10 µM unless noted
RPMI-8226 leukemia = conditions: 10 µM
OVCAR-8 ovarian = conditions: 10 µM unless noted
OVCAR-5 ovarian = conditions: 10 µM unless noted
OVCAR-4 ovarian = conditions: 10 µM unless noted
IGROV1 ovarian = conditions: 10 µM unless noted
OVCAR-3 ovarian = conditions: 10 µM unless noted
HS 578T breast = conditions: 10 µM unless noted
NCI/ADR-RES ovarian = conditions: 10 µM unless noted
A498 renal = conditions: 10 µM unless noted
SK-OV-3 ovarian = conditions: 10 µM

Structure (SMILES)	growth (SK-MEL-2 melanoma)	growth (SN12C renal)	growth (UO-31 renal)	growth (TK-10 renal)	growth (ACHN renal)	growth (CAKI-1 renal)	growth (CCRF-CEM leukemia)	growth (MOLT-4 leukemia)	growth (SR leukemia)	growth (RPMI-8226 leukemia)	growth (OVCAR-8 ovarian)	growth (OVCAR-5 ovarian)	growth (OVCAR-4 ovarian)	growth (IGROV1 ovarian)	growth (OVCAR-3 ovarian)	growth (HS 578T breast)	growth (NCI/ADR-RES ovarian)	growth (A498 renal)	growth (SK-OV-3 ovarian)
COc1ccc(/C=N/OCC(O)CN2CCC(O)CC2)cc1OC1CCCC1 (stereo not given)	105%	103%	88.6%	106%	104%	95.4%	113%	106%	112%	110%	109%	101%	100%	107%	114%	108%	104%		
COc1cc(/C=N/NC(=O)c2cnn3c2NC(c2ccccc2)C3)cc(OC)c1OC (stereo not given)	47.6%	87.4%	68.9%	85.7%	80.2%	42.1%	79.7%	80.5%	47.6%	96.7%	90.7%	87.2%	82.5%	54.7%		65.2%	82.9%		
C[C@@H](Oc1cc(-c2cnn(C3CC4(CCNCC4)C3)c2)cnc1N)c1c(F)ccc(Cl)c1Cl	-65.5% (active)	22%	13.8%		28.2%	60.9%	-19.6% (active)	-33% (active)	-29.2% (active)	-40.1% (active)	39.8%	27.8%	40.7%	47.7%	44.4%	25.6%	61.5%	-6.38% (active)	62.6%
CCSc1nnc2c3cc(Br)ccc3n(C)c2n1	97.8%	102%	63.3%		90.8%	80.9%	102%	107%	92.7%	104%	97.2%	105%	98%	90.8%	109%	111%	109%	91.5%	105%
COc1ccc(NC(=O)c2ccc3c(c2)nc(-c2ccc(Cl)cc2)n3-c2cc(C(C)(C)C)[nH]n2)cc1	92.7%	86%	62.4%	75.8%	90.1%	61%		55.1%	79.7%	90.2%	89.3%	100%	72.7%	88.7%	94.5%	62%	80.1%	62.2%	114%
COc1ccc(C2OCC(C)(C)CO2)cc1OC	106%	98.5%	89.8%	109%	107%		94.3%	100%	100%	95.6%	105%	100%	104%	139%	117%	109%	108%	115%	107%
COc1cc(C(F)(F)F)ccc1-c1cc(-c2ccc(F)cc2)n[nH]1	118%	85.2%	59.6%		77%	78.4%	89.8%	91.2%	107%	67.5%	84.7%	88.7%	71.2%	80.6%	91.9%	96.3%	91.5%	95.1%	104%
COc1c(Cl)ccc2c(-c3nc4cc(Cl)c(F)cc4s3)cc(=O)oc12	37.7%	96.3%	-88.8% (active)		47.8%	34.4%	-68% (active)	44.3%	23.2%	49%	62.5%	96.5%		-59.8% (active)	75.5%	100%	33%	107%	104%
O=C(N/N=C/c1ccc2c(c1)OCO2)c1cnn2c1NC(c1ccccc1)C2 (stereo not given)	50.1%	73.7%	67.5%	70.3%	46%	21.1%	67.7%	75.2%	31.6%	76.4%	66.8%	78.1%	48.9%	51.5%	25.2%	32.5%	55.6%		
COc1ccc(OC2=C(C#N)C(=N)N3c4ccccc4Sc4ccccc4C3N2)cc1 (stereo not given)	130%	94.3%	59.5%	120%	83.3%		80.9%	139%	104%	88%	102%	102%	112%	63%	92.1%		85.2%		79.3%
COc1ccc(Nc2[nH]n(C3=Nc4ccccc4Sc4ccccc43)c(=O)c2C#N)cc1	59.4%	50.1%	35.6%	65.9%	40.3%		50.2%		70.8%	37%	40.2%	102%	47.5%	55.1%	52.4%		45.2%		53.5%
O=C(Nc1ccccc1O)c1ccc(NS(=O)(=O)c2cccc3cccnc23)cc1	23.6%	61.2%	20.8%		52.1%	44.7%	33.1%	28.5%	32.8%	15.3%		16.5%	74.5%	58.6%	62.5%	37.3%	29.2%	45.5%	64.5%
C(=C\c1ccccc1)/CN1CCN(C(c2ccccc2)c2ccccc2)CC1	104%	90.4%	70.5%	110%	95.1%		94.4%	90.2%	76.4%	77.1%	85.7%	101%	87.1%	122%	114%	93.4%	81.7%	69.5%	108%
CN1CCc2c(Sc3ccc(C(=O)NO)cc3)c3ccccc3n2C1	39.6%	59.4%	62.8%		64.6%	78.8%	3.13% (active)	6.7% (active)	12.6%	7.63% (active)	7.62% (active)	27.1%	28.3%	75.6%	42.8%	60.2%	75.2%	28.6%	62.4%
O=C(c1cnn2c1NC(c1ccc(F)cc1)C2)N1CCCCC1 (stereo not given)	104%	104%	89.8%	105%	102%	93.4%	105%	108%	107%	103%	106%	102%	98.7%	103%	106%	99.8%	109%		
O=C1Nc2ccc(Cl)cc2/C1=N/N=C(c1ccccc1)c1ccccc1	103%	93.7%	63.9%	111%	87.5%	63%	92.7%	93.3%	101%	92.9%	96%	96.2%	85.8%	77.4%	105%	97.3%	98%		
NC(=O)c1cc(I)ccc1NC(=O)COc1ccc(Cl)cc1Cl	79.2%	103%	83.3%		99%	88.8%	81.6%	80.5%	40.9%	96.3%	102%	103%	114%	89.3%	103%	106%	82.3%	73.9%	90.5%
CCOC(=O)c1[nH]c2cc(Cl)ccc2c1[C@@H](C(=O)NC(C)(C)C)N(CC)C(=O)CCCCC#Cc1cccc2c1CN(C1CCC(=O)NC1=O)C2=O (stereo not given in full)	-13.2% (active)	24.4%	0.0319% (active)	34.3%	13%	7.95% (active)	13.7%	10.1%	12.7%	7.28% (active)	10.9%	39.6%	13.2%	8.84% (active)	8.96% (active)	-12.6% (active)	16.8%		
